Records with an inconclusive call do not appear. Activity calls are given as the source filed them. How the source made its calls: active means hit-call score of the fitted dose curve at least 0.9, where 1 is the maximum; inconclusive means response in the unintended direction; inactive means score below 0.9.
Key:
[1] = target: Cellular tumor antigen p53 (Homo sapiens) (UniProt P04637); test: TOX21_p53_BLA_p3_ratio: Tox21 HCT-116 p53 Agonism Beta-lactamase Assay, Ratio, Phase 3 (AID 2283596)
Outline: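 HCT116 p53-bla cells (4000/well) given compound in DMSO (217-fold dilution) after 5 h, incubated 16 h at 37C. CCF4-AM substrate 2 h at room temperature; 460/530 nm emission ratio, gain fitted against DMSO.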

[2] = TOX21_p53_BLA_p4_viability: Viability Assessment in the Tox21 HCT-116 p53 Agonism Beta-lactamase Assay, Phase 4 (AID 2283597);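 further: hits lower the luminescence signal meaning cytotoxicity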
Outline: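 We seeded HCT116 p53 reporter cells at 4000/well and waited 5 h. We then added compounds in DMSO at a 217-fold dilution and incubated for 16 h. Viability was read as CellTiter-Glo luminescence after 30 min at RT.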

[3] = target: Cellular tumor antigen p53 (Homo sapiens) (UniProt P04637); test: TOX21_p53_BLA_p5_ratio: Tox21 HCT-116 p53 Agonism Beta-lactamase Assay, Ratio, Phase 5 (AID 2283599)
Outline: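 Beta-lactamase reporter ratio (blue 460 nm over green 530 nm, 405 nm excitation) after 2 h CCF4-AM loading, in HCT-116 cells exposed 16 h at 37 C to compounds pinned at 217-fold dilution. Increases relative to DMSO baseline scored.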

[4] = TOX21_p53_BLA_p5_viability: Viability Assessment in the Tox21 HCT-116 p53 Agonism Beta-lactamase Assay, Phase 5 (AID 2283600)
Outline: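 Compounds, pinned from DMSO at 217-fold dilution, were left on the cells for 16 h. The viability endpoint was ATP content measured by CellTiter-Glo luminescence, where falling signal reflects cytotoxicity.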

[5] = Tanguay_ZF_120hpf_MORT_legacy: (Legacy) Oregon State University Tanguay Lab 120 Hour Post-fertilization zebrafish Assay for Mortality (AID 2283633)
Outline: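 Brightfield scoring of embryo death (binary) at 24 and 120 hpf; static exposure 6–120 hpf, 28C, sealed and foil-covered. Pronase-dechorionated 5D wild-type larvae, single embryo per well. DMSO 0.64% v/v; trimethyltin chloride 5uM positive control.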

[6] = Tanguay_ZF_120hpf_YSE_legacy: (Legacy) Oregon State University Tanguay Lab 120 Hour Post-fertilization zebrafish Assay for Yolk Sac Edema (AID 2283634)
Outline: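 Binary brightfield scoring of yolk sac edema at 120 hpf; DMSO baseline, gain-of-signal fitting. Dechorionated 5D larvae, one per well, static exposure 6–120 hpf, 28C, 0.64% DMSO. Dead embryos not scored.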

[7] = Tanguay_ZF_120hpf_EYE_legacy: (Legacy) Oregon State University Tanguay Lab 120 Hour Post-fertilization zebrafish Assay for Eye Malformation (AID 2283636)
Outline: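 Read-out is binary presence or absence of eye malformation, scored by brightfield microscopy at 120 hpf. Single larvae were exposed from 6 hpf in embryo medium containing 0.64% DMSO, with DMSO as baseline.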

[8] = Tanguay_ZF_120hpf_SNOU_legacy: (Legacy) Oregon State University Tanguay Lab 120 Hour Post-fertilization zebrafish Assay for Snout Malformation (AID 2283637)
Outline: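 Snout malformation read as a yes/no call on brightfield images of 120 hpf larvae (Tropical 5D strain). Static exposure began at 6 hpf on dechorionated embryos in 0.64% DMSO, with gain of signal analysed versus DMSO controls.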

[9] = Tanguay_ZF_120hpf_JAW_legacy: (Legacy) Oregon State University Tanguay Lab 120 Hour Post-fertilization zebrafish Assay for Jaw Malformation (AID 2283638)
Outline: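 Binary jaw-malformation calls at 120 hpf by brightfield imaging; DMSO (0.64% v/v) = baseline. Embryos: 5D wild-type, pronase-dechorionated, one per well from 6 hpf, static exposure, 28C, sealed, dark.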

[10] = Tanguay_ZF_120hpf_SOMI_legacy: (Legacy) Oregon State University Tanguay Lab 120 Hour Post-fertilization zebrafish Assay for Somite Malformation (AID 2283647)
Outline: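 Binary brightfield scoring of somite defects at 120 hpf in 5D wild-type larvae; one dechorionated embryo per well, static exposure from 6 hpf, 28C, sealed and dark. Final DMSO 0.64%; trimethyltin chloride 5uM positive control.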

[11] = Tanguay_ZF_120hpf_CFIN_legacy: (Legacy) Oregon State University Tanguay Lab 120 Hour Post-fertilization zebrafish Assay for Caudal Fin Malformation (AID 2283649)
Outline: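 Dechorionated 5D wild-type zebrafish, static exposure 6–120 hpf, 28C, sealed and dark, 0.64% v/v DMSO final. Binary fin-malformation call at 120 hpf, brightfield; gain of signal vs DMSO baseline.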

[12] = TOX21_p53_BLA_p2_viability: Viability Assessment in the Tox21 HCT-116 p53 Agonism Beta-lactamase Assay, Phase 2 (AID 2283591);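 further: compound exposure lasted 16 h at 37 °C; actives lower the ATP signal meaning cytotoxicity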
Outline: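 Cytotoxicity readout: CellTiter-Glo ATP luminescence, 30 min at room temperature, after the beta-lactamase read. Cells were HCT116 exposed 16 h at 37C to compounds pin-transferred at 217-fold dilution from DMSO stocks.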

[13] = target: Cellular tumor antigen p53 (Homo sapiens) (UniProt P04637); test: TOX21_p53_BLA_p4_ratio: Tox21 HCT-116 p53 Agonism Beta-lactamase Assay, Ratio, Phase 4 (AID 2283601)
Outline: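 Signal is the blue/green (460nm/530nm) ratio of cleaved versus uncleaved CCF4-AM substrate, read after 2 h substrate loading. Cells were HCT116 carrying the p53-responsive beta-lactamase reporter, dosed 16 h at 37C, 5% CO2; CellTiter-Glo measured in parallel.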

[14] = target: Cellular tumor antigen p53 (Homo sapiens) (UniProt P04637); test: TOX21_p53_BLA_p2_ratio: Tox21 HCT-116 p53 Agonism Beta-lactamase Assay, Ratio, Phase 2 (AID 2283592)
Outline: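 In this cell-based reporter format, HCT116 cells were dosed with chemicals delivered from DMSO by 217-fold dilution and incubated 16 h at 37C. Emission at 460 and 530 nm after 2 h CCF4-AM loading provided the ratio, fitted upward versus DMSO.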

[15] = TOX21_p53_BLA_p3_viability: Viability Assessment in the Tox21 HCT-116 p53 Agonism Beta-lactamase Assay, Phase 3 (AID 2283593);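 further: cells exposed to compound for 16 h before reading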
Outline: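 Cellular ATP was quantified by CellTiter-Glo luminescence, read after 30 min at room temperature. Beforehand, HCT116 cells (4000/well) received compound 5 h post-seeding, 217-fold diluted from DMSO, then incubated 16 h at 37C.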

[16] = Tanguay_ZF_120hpf_AXIS_legacy: (Legacy) Oregon State University Tanguay Lab 120 Hour Post-fertilization zebrafish Assay for Body Axis Malformation (AID 2283635)
Outline: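 Embryos: 5D wild-type, pronase-dechorionated 4 hpf; static exposure 6–120 hpf, 28C, sealed, dark, 1 embryo/well, 0.64% DMSO. 120 hpf axis malformation scored present/absent; dead embryos excluded. Analysed as gain of signal vs DMSO.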

[17] = Tanguay_ZF_120hpf_OTIC_legacy: (Legacy) Oregon State University Tanguay Lab 120 Hour Post-fertilization zebrafish Assay for Otic Vesicle Malformation (AID 2283639)
Outline: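 Tropical 5D wild-type zebrafish embryos were exposed statically in sealed, foil-covered plates at 28C until 120 hpf, with 0.64% (vol/vol) DMSO final. Otic vesicle malformation was scored present/absent by brightfield microscopy, with DMSO as baseline.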

Measured: outcome

Sequence of Cellular tumor antigen p53 (Homo sapiens) (P04637 whole entry, looked up): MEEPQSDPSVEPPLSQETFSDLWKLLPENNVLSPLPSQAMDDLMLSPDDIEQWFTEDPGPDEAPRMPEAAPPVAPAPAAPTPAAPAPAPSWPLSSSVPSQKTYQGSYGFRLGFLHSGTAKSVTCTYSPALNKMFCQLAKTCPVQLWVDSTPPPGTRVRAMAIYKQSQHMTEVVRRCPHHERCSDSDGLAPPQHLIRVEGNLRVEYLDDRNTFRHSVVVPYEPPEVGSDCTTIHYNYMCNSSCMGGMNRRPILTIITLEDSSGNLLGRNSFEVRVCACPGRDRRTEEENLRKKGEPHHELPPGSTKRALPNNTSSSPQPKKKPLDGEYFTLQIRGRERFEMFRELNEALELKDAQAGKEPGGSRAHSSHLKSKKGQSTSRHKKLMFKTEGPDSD

CC(C)N(C(=O)COc1nnc(C(F)(F)F)s1)c1ccc(F)cc1
not listed: [12] | [13] | [14] | [15] | [16] | [17]
inactive: all other assays above

COC(=O)c1ccccc1S(=O)(=O)NC(=O)N(C)c1nc(C)nc(OC)n1
inactive: [12] | [2] | [4] | [13]

COC(=O)c1ccccc1CS(=O)(=O)NC(=O)Nc1nc(OC)cc(OC)n1
inactive: [12] | [14] | [15] | [4] | [13]

CCOC1Oc2ccc(OS(C)(=O)=O)cc2C1(C)C (configuration not stated)
inactive: [5] | [6] | [16] | [7] | [8] | [9] | [17] | [10] | [11]

C[C@H]1[C@H](c2ccc(Cl)cc2)SC(=O)N1C(=O)NC1CCCCC1
not listed: [2] | [13]
inactive: all other assays above

CCc1ccc(C(=O)NN(C(=O)c2cc(C)cc(C)c2)C(C)(C)C)cc1
not listed: [4] | [6] | [10] | [15]
inactive: all other assays above

CCC(C)Nc1c([N+](=O)[O-])cc(C(C)(C)C)cc1[N+](=O)[O-] (configuration not stated)
inactive: [5] | [6] | [16] | [7] | [8] | [9] | [17] | [10] | [11]

CNC(=O)/C=C(\C)OP(=O)(OC)OC
inactive: [5] | [6] | [16] | [7] | [8] | [9] | [17] | [10]

CNC(=O)Oc1ccccc1OC(C)C
not listed: [2] | [7] | [10] | [15]
inactive: all other assays above

From PubChem BioAssay (EPA / NIEHS)
